Experimental data from PubChem BioAssay (NCATS).
Where “and” joins values, the source holds several entries; their conditions need not be identical. Equal values may be shown once. Records with an inconclusive call do not appear. More than one record can exist for a structure, and the calls need not agree. A number with no mark means an inactive call. Calls of active or inactive are those of the source. Calls follow the shape of the dose curve; as a rule, active = well fitted inhibition curve with a large enough effect; inconclusive = small, poorly fitted or top-dose-only effect; inactive = flat fitted curve, though single readings scatter.

Tested on: KB-3-1
Test: Cytotoxic Profiling of Annotated Libraries Using Quantitative High-Throughput Screening (AID 1296008); also: nearly all actives have a fitted effect of over 60% in size
Settings: Five cell lines viability, CellTiter-Glo ATP luminescence, 48-72 h; max response: active compounds read low
Outline: (§1)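 Cells exposed to compounds for 48 or 72 hr at 37 degrees Celsius. Viability read as ATP-coupled luminescence with CellTiter-Glo after 10 min at room temperature.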
% is scaled to controls: 0 for no effect and ±100 for the full control effect; potency is read from the fitted curve at half-maximal effect.

| SMILES | max response | outcome | Potency |
| --- | --- | --- | --- |
| CC(C)c1ccc2oc3nc(N)c(C(=O)O)cc3c(=O)c2c1 | -4.86% | inactive | – |
| Nc1nc(OCc2ccccc2)c2[nH]cnc2n1 | 5.98% | – | – |
| C[C@@H](N)C1CCC(C(=O)Nc2ccncc2)CC1 (stereo partly specified) | -5.62% | – | – |
| O=C(NCCO[N+](=O)[O-])c1cccnc1 | – | inactive | – |
| Oc1ccc(OCc2ccccc2)cc1 | 45.1% | inactive | – |
| Cc1nc(Nc2ncc(C(=O)Nc3c(C)cccc3Cl)s2)cc(N2CCN(CCO)CC2)n1 | -28.1% | – | – |
| CC1(C)NC(=O)N(c2ccc([N+](=O)[O-])c(C(F)(F)F)c2)C1=O | 2.37% and -24.9% | – | – |
| Cc1cc(=O)c2c(O)c3c(O)cc(=O)c4c3c3c(cc(O)c1c23)C(C)(C)C=4O | – | – | 11.6 µM (active) and 23.5 µM (active) |
| CNC[C@@H](O)[C@@H](O)[C@H](O)[C@H](O)CO | 5.74% | – | – |
| c1ccc2[nH]c(-c3cscn3)nc2c1 | -14.9% and 2.26% | – | – |
| Nc1ccc(S(N)(=O)=O)cc1 | 4.1% and 2.9% | – | – |
| Nc1ncn([C@H]2C[C@H](O)[C@@H](CO)O2)c(=O)n1 | 9.32% | inactive | – |
| OC(CN1CCN(c2cccc(Cl)c2)CC1)C(c1ccccc1)c1ccccc1 (stereo unspecified) | -12.1% and -1.2% | – | – |
| Cc1c(OCC(F)(F)F)ccnc1CS(=O)c1nc2ccccc2[nH]1 (stereo unspecified) | -13.1% and -5.17% | – | – |
| O=C(O)c1cccnc1Nc1cccc(C(F)(F)F)c1 | 5.86% and -3.77% | – | – |
| NC(=O)Cc1cccc(C(=O)c2ccccc2)c1N | -8.75% | – | – |
| Cc1ccc(NC(=O)c2ccc(CN3CCN(C)CC3)cc2)cc1Nc1nccc(-c2cccnc2)n1 | -0.677% and -9.97% and -10.5% | – | – |
| Cc1cc(=O)oc2cc(O)ccc12 | 2.35% and 1.97% | – | – |
| COc1ccccc1N1CCN(CCN(C(=O)C2CCCCC2)c2ccccn2)CC1 | -8.11% and 2.92% | – | – |
| N[C@@H](Cc1cc(I)c(Oc2cc(I)c(O)c(I)c2)c(I)c1)C(=O)O | -0.982% and 2.52% | inactive | – |
| Cc1nccn1CC1CCc2c(c3ccccc3n2C)C1=O (stereo unspecified) | -3.61% and -19.2% | inactive | – |
| CN1CCC(=C2c3ccccc3CCc3sccc32)CC1 | -12.2% and -19.3% | – | – |
| CCC(C)(Oc1ccc(C2(c3ccc(OC(C)(CC)C(=O)O)cc3)CCCCC2)cc1)C(=O)O (stereo unspecified) | -0.0453% and 5.37% | inactive | – |
| C[C@H](Cn1cnc2c(N)ncnc21)OCP(=O)(O)O | – | inactive | – |
| COCCCOc1ccnc(CS(=O)c2nc3ccccc3[nH]2)c1C (stereo unspecified) | -10% | inactive | – |
| CCOc1cc(CC(=O)N[C@@H](CC(C)C)c2ccccc2N2CCCCC2)ccc1C(=O)O | 4.6% | inactive | – |
| CCCCc1ccc2nc(NC(=O)OC)[nH]c2c1 | – | – | 23.5 nM (active) |
| CC1Cc2ccccc2N1NC(=O)c1ccc(Cl)c(S(N)(=O)=O)c1 (stereo unspecified) | -19.1% and -17.8% and -4.71% | – | – |
| COc1cc2c(cc1OC)C1CC(=O)C(CC(C)C)CN1CC2 (stereo unspecified) | -0.991% | – | – |

Tested on: NIH3T3
Test: as above
Settings: Five cell lines viability, CellTiter-Glo ATP luminescence, 48-72 h; max response: active compounds read low
Outline: as §1

| SMILES | max response | outcome | Potency |
| --- | --- | --- | --- |
| CC(C)c1ccc2oc3nc(N)c(C(=O)O)cc3c(=O)c2c1 | -24.8% and -20.9% | – | – |
| c1cnc2cc3c(cc2n1)C1CNCC3C1 | 4.61% | inactive | – |
| Nc1nc(OCc2ccccc2)c2[nH]cnc2n1 | – | inactive | – |
| C[C@@H](N)C1CCC(C(=O)Nc2ccncc2)CC1 (stereo partly specified) | -5.63% | – | – |
| CCN(CC)CCOc1ccc(Cc2ccccc2)cc1 | -6.6% | – | – |
| O=C(NCCO[N+](=O)[O-])c1cccnc1 | – | inactive | – |
| Oc1ccc(OCc2ccccc2)cc1 | – | inactive | – |
| Cc1nc(Nc2ncc(C(=O)Nc3c(C)cccc3Cl)s2)cc(N2CCN(CCO)CC2)n1 | -106% | – | 59.6 nM (active) and 73.1 nM (active) |
| Cc1ccc(C(=O)c2cc(O)c(O)c([N+](=O)[O-])c2)cc1 | 1.41% | – | – |
| CC1(C)NC(=O)N(c2ccc([N+](=O)[O-])c(C(F)(F)F)c2)C1=O | -6.23% and -0.388% | – | – |
| Cc1cc(=O)c2c(O)c3c(O)cc(=O)c4c3c3c(cc(O)c1c23)C(C)(C)C=4O | -0.918% | – | – |
| CNC[C@@H](O)[C@@H](O)[C@H](O)[C@H](O)CO | – | inactive | – |
| c1ccc2[nH]c(-c3cscn3)nc2c1 | 2.11% and -9.05% | – | – |
| Nc1ccc(S(N)(=O)=O)cc1 | -7.64% | inactive | – |
| CCOC(=O)c1c(C)n(C)c2ccc(O)cc12 | -5.37% | inactive | – |
| Nc1ncn([C@H]2C[C@H](O)[C@@H](CO)O2)c(=O)n1 | -24.2% | – | – |
| OC(CN1CCN(c2cccc(Cl)c2)CC1)C(c1ccccc1)c1ccccc1 (stereo unspecified) | -14.3% | inactive | – |
| Cc1c(OCC(F)(F)F)ccnc1CS(=O)c1nc2ccccc2[nH]1 (stereo unspecified) | 1.81% and 4.74% | – | – |
| CC(C)[C@H](N)C(=O)OCCOCn1cnc2c(=O)[nH]c(N)nc21 | – | inactive | – |

| SMILES | max response | outcome | Potency |
| --- | --- | --- | --- |
| O=C(O)c1cccnc1Nc1cccc(C(F)(F)F)c1 | -31.9% | inactive | – |
| NC(=O)Cc1cccc(C(=O)c2ccccc2)c1N | 1.53% and -19% | – | – |
| Cc1ccc(NC(=O)c2ccc(CN3CCN(C)CC3)cc2)cc1Nc1nccc(-c2cccnc2)n1 | -15.2% | inactive | – |
| Cc1cc(=O)oc2cc(O)ccc12 | -7.66% and -0.637% | – | – |
| COc1ccccc1N1CCN(CCN(C(=O)C2CCCCC2)c2ccccn2)CC1 | -13.5% | inactive | – |
| N[C@@H](Cc1cc(I)c(Oc2cc(I)c(O)c(I)c2)c(I)c1)C(=O)O | -14.5% | inactive | – |
| Cc1nccn1CC1CCc2c(c3ccccc3n2C)C1=O (stereo unspecified) | -4.36% and -4.32% and -0.458% | – | – |
| CN1CCC(=C2c3ccccc3CCc3sccc32)CC1 | 2.3% | inactive | – |
| CCC(C)(Oc1ccc(C2(c3ccc(OC(C)(CC)C(=O)O)cc3)CCCCC2)cc1)C(=O)O (stereo unspecified) | -0.924% | inactive | – |
| Cc1ccc(Nc2nccc(N(C)c3ccc4c(C)n(C)nc4c3)n2)cc1S(N)(=O)=O | – | – | 7.43 µM (active) and 7.31 µM (active) |
| CC(S)C(=O)NCC(=O)O (stereo unspecified) | 0.885% and -1.07% | – | – |
| C[C@H](Cn1cnc2c(N)ncnc21)OCP(=O)(O)O | – | inactive | – |
| COCCCOc1ccnc(CS(=O)c2nc3ccccc3[nH]2)c1C (stereo unspecified) | -12.1% and 2.17% | inactive | – |
| CCOc1cc(CC(=O)N[C@@H](CC(C)C)c2ccccc2N2CCCCC2)ccc1C(=O)O | 4.08% | – | – |
| CCCCc1ccc2nc(NC(=O)OC)[nH]c2c1 | – | – | 16.6 nM (active) |
| CNC[C@H](O)c1ccc(O)c(O)c1 | – | inactive | – |
| CC1Cc2ccccc2N1NC(=O)c1ccc(Cl)c(S(N)(=O)=O)c1 (stereo unspecified) | 3.24% and 4.11% | – | – |
| COc1cc2c(cc1OC)C1CC(=O)C(CC(C)C)CN1CC2 (stereo unspecified) | – | inactive | – |
